Sm TGR inh: qHTS Assay for the Inhibitors of Schistosoma Mansoni Peroxiredoxins; Potency, µM (titrated, usually from 114 µM), for the others: at the top dose activity change, negative = inhibition, actives largely listed as inhibitors; purified TGR, DTNB reduction, TNB absorbance 405 nm; actives 3% (n = 360,000); also: nearly all actives have a fitted effect of over 60% in size
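Kinetic colorimetric format: TGR-catalysed, NADPH-driven DTNB reduction monitored via TNB absorbance. Enzyme dispensed at 20 nM; compound exposure 15 min at room temperature before reaction start.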
AmpC detergent: qHTS Inhibitors of AmpC Beta-Lactamase (assay with detergent); P00811; AmpC hydrolysis of nitrocefin, absorbance 480 nm, 0.01% Triton; AID 485294, 2010; actives 0.041% (n = 370,000); Potency, µM (series often up to 114 µM), without a hit: top-dose activity change, negative = inhibition, actives largely listed as inhibitors;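 also: 0% = no-compound wells and -100% = no-enzyme wells; nearly all actives have a fitted effect of over 25% in size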
Target sequence (P00811 whole entry, looked up): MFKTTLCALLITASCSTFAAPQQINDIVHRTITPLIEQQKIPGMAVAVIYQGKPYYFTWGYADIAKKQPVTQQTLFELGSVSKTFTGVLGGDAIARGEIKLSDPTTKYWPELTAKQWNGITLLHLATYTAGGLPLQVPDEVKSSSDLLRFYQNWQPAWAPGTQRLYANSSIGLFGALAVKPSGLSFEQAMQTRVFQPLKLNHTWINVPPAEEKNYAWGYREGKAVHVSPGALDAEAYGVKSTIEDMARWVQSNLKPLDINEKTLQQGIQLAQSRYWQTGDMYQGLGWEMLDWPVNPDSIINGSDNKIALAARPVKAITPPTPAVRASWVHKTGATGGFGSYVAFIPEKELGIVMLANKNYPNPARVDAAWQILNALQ
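20 mM phosphate pH 7.0 + 0.01% (detergent screen) or 0.0001% Triton X-100; 5.3 nM AmpC reagent; cpd preinc 15 min RT; nitrocefin (800 uM stock) to start; A480 q20 s × 4 min; Activity was normalised to no-enzyme and no-compound control wells.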
AmpC inh no detg: qHTS Inhibitors of AmpC Beta-Lactamase (assay without detergent) | P00811 | AmpC nitrocefin hydrolysis, absorbance 480 nm, 0.0001% Triton | Potency, µM (doses to about 57.1 µM), without a hit: top-dose activity change, negative = inhibition, hits mostly inhibitors | actives 0.52% (n = 330,000);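 also: plate controls were no compound for no effect and no enzyme for full effect; nearly all actives have a fitted effect of over 20% in size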
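AmpC (5.3 nM in the dispensed reagent) in 20 mM phosphate pH 7.0 with 0.01% (detergent screen) or 0.0001% Triton X-100 was preincubated with compounds for 15 min at room temperature. Nitrocefin was then added from an 800 uM solution, and hydrolysis was followed at 480 nm.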
Starred values were filed as active, the others as inactive; ? = inconclusive; / = not tested or not shown; [ ] = another dose, or the depositor's remark. In the library only some 3.3% were active in any assay of this set; here they are far more common. Calls follow the shape of the dose curve; as a rule, active = well fitted curve in the direction sought with a large enough effect; inconclusive = small, poorly fitted or top-dose-only effect, or another doubt; inactive = no such curve, though single readings can be large; an effect the other way counts as inactive or inconclusive. Unless noted, % is scaled to controls: 0 for no effect and ±100 for the full control effect; potency is read from the fitted curve at half-maximal effect.

SMILES | Sm TGR inh | AmpC detergent | AmpC inh no detg
CC(C)C(C)NC(=O)CN1C(=O)NC2(CCc3ccccc32)C1=O (configuration not stated) | -11.0% | -1.7% | 2.0%
O=C(c1ccco1)n1c(=S)nc2ccccn21 | 50.1µM* | -5.3% | 2.4%
COc1ccc(C2C=C(c3ccccc3)Nc3nc(NC(=O)/C=C/c4ccccc4)nn32)cc1 (configuration not stated) | 0.7% | -4.8% | /
COC(=O)CSc1[nH]c2ccc(Br)cc2c1[N+](=O)[O-] | 2.51µM* | 3.0% | -8.9%
Cc1cc2c(cc1S(=O)(=O)N(C)CC(=O)Nc1cccc(C#N)c1)OCC(=O)N2 | 6.5% | 7.5% | /
CC(C)NC(=O)C1CCCN(S(=O)(=O)c2cccs2)C1 (configuration not stated) | 2.6% | 1.9% | -5.0%
CN(CC(=O)Nc1ccccc1C(F)(F)F)C(=O)c1cccc(-n2cccc2)c1 | 2.5% | -14.2% | -1.1%
COc1ccc(NS(=O)(=O)c2ccc(NC(=S)NC(=O)c3cccnc3)cc2)nn1 | ? | 4.2% | -26.9%
Cc1cccc(-c2noc(CCCC(=O)NCc3ccco3)n2)c1 | -2.0% | 0.9% | /
Cc1ccc(C)c(C(C)NC(=O)c2ccc(Br)o2)c1 (configuration not stated) | 35.5µM* | 1.9% | 3.9%
CCCC(=O)c1ccc(CP(=O)(OCC)OCC)o1 | 12.6µM* | -7.2% | -1.5%
CCc1ccc(-c2nc(CS(=O)CC(=O)NCCc3ccccc3)c(C)o2)cc1 (configuration not stated) | 10µM* | 0.1% | 119.6%
CCOc1ccc(Nc2ccc(N3C(=O)CCC3=O)cc2[N+](=O)[O-])cc1 | -7.4% | -6.5% | -14.9%
O=C(O)COc1ccccc1/C=N/NC(=O)c1cccc(S(=O)(=O)Nc2cccc(Cl)c2)c1 | -15.3% | -10.4% | -21.9%[11.4 µM]
O=C(CC(c1ccc(F)cc1)c1ccco1)Nc1nccs1 (configuration not stated) | 39.8µM* | 7.0% | -28.0%
S=c1nc(-c2ccccc2)n(Cc2ccco2)c2c1CCCC2 | 35.5µM* | -2.9% | -41.4%
COc1ccccc1CNc1nc(-c2ccco2)nn1C(=O)c1ccccc1[N+](=O)[O-] | 89.1µM* | 15.2% | /
Cc1oc(S(=O)(=O)N2CCCCC2)cc1NC(=O)Nc1ccccc1 | 10µM* | 2.5% | -39.8%
Cc1c(C(=O)NCc2ccc(Cl)cc2)sc2nc3n(c(=O)c12)CCC3 | -6.2% | 0.4% | /
CC(=O)N1c2ccc(S(=O)(=O)NCCC(=O)N3CCCC(C)C3)cc2CC1C (configuration not stated) | -9.3% | -1.7% | 20.0%
CC(C)(C)OC(=O)NCC12C=CC(O1)C1C(=O)N(Cc3ccccc3)C(=O)C12 (configuration not stated) | 8.91µM* | 1.1% | 1.6%
CCOc1ccc2[nH]c(SCC(=O)OC)c([N+](=O)[O-])c2c1 | 44.7µM* | 4.4% | -19.1%
Cc1ccc(/C=C/C(=O)NCc2ccccn2)o1 | 17.8µM* | -6.7% | -25.6%
CCCC(=O)C1=C(O)C(C(=O)OC)C(C)(C)CC1=NCc1ccccc1 (configuration not stated) | 100µM* | 1.5% | 63.6%
Cc1ccc(C)c(S(=O)(=O)c2nnn3c2nc(N2CCN(C)CC2)c2sccc23)c1 | 1.1% | 6.7% | /
SMILES | Sm TGR inh | AmpC detergent | AmpC inh no detg
C/C=C/COC(=O)c1[nH]c2c(c1C)C(=O)CC(c1ccco1)C2 (configuration not stated) | 50.1µM* | -7.1% | -56.7%
Cc1ccc(Cl)cc1NC(=O)CSc1sc2c(O)cc(=O)[nH]c2c1C#N | -2.0% | -1.9% | -53.3%
CCOC(=O)c1c(N2C(=O)CC(Sc3ccccc3C(=O)O)C2=O)sc2c1CCCC2 (configuration not stated) | / | 0.4% | -44.5%
c1ccc(COC2CCCN(Cc3nc(-c4cnccn4)no3)C2)nc1 (configuration not stated) | ? | -4.8% | 10.4%
C#CCNc1c2c(nc3ncnn13)CC(C)CC2 (configuration not stated) | 22.4µM* | 1.3% | -21.5%
COc1cccc(NCc2cccn2-c2nnc(N3CCC(C)CC3)s2)c1 | -21.3% | 12.4% | /
Cc1ccc(NC(=O)NCCOCCn2c(=O)oc3ccccc32)cc1F | 9.2% | 17.2% | /
CCN(CC)S(=O)(=O)c1ccc(-n2c(=O)c(C(C)C)c(C)n2C)cc1 | 16.6% | 2.0% | 4.9%
O=C1CC(N2CCSCC2)C(=O)N1c1ccc(F)cc1 (configuration not stated) | ? | -2.8% | 76.3%
COc1ccc(NS(=O)(=O)c2ccc(NC(=S)NC(=O)c3cccc(F)c3)cc2)nn1 | 44.7µM* | -3.5% | -28.3%
COc1ccccc1NC(=O)c1ccc(COc2ccccc2OC)o1 | 1.7% | -12.4% | -3.4%
Cc1cc(NS(=O)(=O)c2ccc(NC(=S)NC(=O)c3ccc(F)cc3)cc2)no1 | ? | ? | -21.4%
CCN(C(=O)COC(=O)c1ccccc1NCCO)c1cccc2ccccc12 | -0.9% | -19.8% | 113.3%
Cc1ccc(S(=O)(=O)NC(Cc2ccccc2)C(=O)NN)cc1 (configuration not stated) | -10.2% | ? | -34.6%
Cc1cccc(CNC(=O)c2ccc(-c3nc(CS(=O)(=O)c4ccccc4)c(C)o3)cc2)c1 | ? | 17.1% | /
Cc1ccc(-c2cc(C(=O)N3CCC(C)CC3)c3ccccc3n2)cc1 | 4.1% | -12.0% | 93.9%
O=C(Cc1c(F)cccc1Cl)NNC(=O)Nc1ccc2c(c1)OCO2 | 3.6% | 1.1% | -15.9%
CCCN(CC(=O)Nc1ccccc1OC)C(=O)c1ccc(S(=O)(=O)NCc2ccco2)cc1 | -4.9% | -0.8% | 5.2%
CCCc1nc(Cl)c(C#N)c2c1CCCC2 | 25.1µM* | 3.5% | -8.3%
CCC(C)CCN1C(N(C)C)=NC[C@@H]1CC(C)C (some centres not stated) | -5.4% | -8.6% | 1.4%
O=C(Cc1csc(-c2ccccc2)n1)NCc1ccc(F)cc1 | 6.0% | -14.7% | -0.4%
Cc1cccc(NC2=CC(c3cccc(Br)c3)N(c3cccc(C)c3)C2=O)c1 (configuration not stated) | ? | 21.8% | /
O=C1CC(N2CC=C(c3ccccc3)CC2)C(=O)N1c1ccc(F)cc1 (configuration not stated) | 8.91µM* | ? | 44.7µM*
O=C(CCn1c(=O)sc2ccccc21)Nc1cccnc1 | 50.1µM* | -1.6% | -8.1%
CCc1cc(=O)oc2c(CNCc3ccc(OC)cc3OC)c(O)c(Cl)cc12 | 0.3% | -13.6% | -5.9%
SMILES | Sm TGR inh | AmpC detergent | AmpC inh no detg
CCOC(=O)CSc1nc(-c2ccc(F)cc2)cc(C(F)(F)F)c1C#N | 1.9% | 5.2% | /
N#Cc1c(SCC(=O)Nc2cccc(C(F)(F)F)c2)sc2c(O)cc(=O)[nH]c12 | 31.6µM* | ? | 22.4µM*
Cc1cc2c(cc1C)C(c1ccsc1)CC(=O)N2 (configuration not stated) | 5.8% | 5.4% | 8.6%
CCN(CC)S(=O)(=O)c1cc(NC(=O)C2CSC3(C)CCC(=O)N23)ccc1C (configuration not stated) | 2.1% | -5.2% | -7.7%
CCNC(=O)n1nccc1C(C)Oc1ccc(Cl)cc1 (configuration not stated) | 13.6% | -1.6% | 0.7%
O=C(NCCCN1CCCC1=O)C1CCN(S(=O)(=O)c2cc(C(F)(F)F)ccc2Cl)CC1 | -1.4% | 3.2% | 82.7%
COc1ccccc1CNc1cc(-c2ccccc2)nc2nncn12 | 35.5µM* | 1.9% | /
Cc1csc2nc(-c3cccc(NC(=O)c4cccc(F)c4)c3)cn12 | -0.2% | 4.9% | /
